An excerpt weighted towards active compounds, which were near 3.9% of everything screened.
FBA Mtb inh = Mtb FBA enzyme inhibitors, primary screen, biochemical, fluorescence, strain H37Rv | purified M. tuberculosis FBA, fluorescence read-out | Fructose-bisphosphate aldolase (Mycobacterium tuberculosis (strain ATCC 25618 / H37Rv)), … | inhibition, % at 1 µM | AID 588726, 2011 | 2.3% of 360,000 active;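 also: 0% = vehicle and 100% = reference inhibitor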
Target sequence (P9WQA3 whole entry, looked up): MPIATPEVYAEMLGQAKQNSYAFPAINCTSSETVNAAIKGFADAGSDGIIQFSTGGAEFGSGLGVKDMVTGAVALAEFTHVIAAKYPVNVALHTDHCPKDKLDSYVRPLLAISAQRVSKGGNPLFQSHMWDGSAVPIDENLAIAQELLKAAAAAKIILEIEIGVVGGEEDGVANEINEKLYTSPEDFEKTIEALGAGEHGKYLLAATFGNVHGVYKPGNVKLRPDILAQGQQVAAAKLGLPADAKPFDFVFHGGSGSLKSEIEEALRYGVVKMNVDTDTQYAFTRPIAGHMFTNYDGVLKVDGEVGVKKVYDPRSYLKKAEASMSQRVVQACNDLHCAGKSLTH
Vc quorum ag = inducers of Vibrio cholerae quorum light production without autoinducers, primary screen, BH1578 luxS cqsA deficient, single point; activation, % at 18.7 µM; V. cholerae BH1578 lux reporter, luminescence, 6 h; 0.16% of 350,000 active; in the data active = activation mostly above about 9.7%, no sharp cut-off
3CLpro inhibitor = SARS-CoV 3CLpro protease inhibitors, primary screen, biochemical, quenched FRET; Replicase polyprotein 1ab (Severe acute respiratory syndrome coronavirus), P0C6X7; recombinant SARS-CoV 3CLpro, quenched FRET peptide cleavage; inhibition, % at 6 µM; 0.14% of 290,000 active; AID 1706, 2009; in the data active = inhibition above about 12%
PrPC surface inh = inhibitors of human cell surface prion protein PrPC, primary screen, cell-based, TR-FRET | TR-FRET read-out | Major prion protein (Homo sapiens), P04156 | 0.43% of 370,000 active | AID 720596, 2013 | inhibition, % at 13.8 µM; in the data active = inhibition above about 24%; also: 0% = median of the test wells and 100% = reference compound wells
GDH-TPI counter-1 = GDH-TPI coupling enzyme inhibitors, primary screen, artefact control for M. tuberculosis FBA inhibitor project, biochemical, absorbance, full deck; GDH-TPI coupled enzyme counterscreen, NADH absorbance; inhibition, % at 4.8 µM; 1.2% of 360,000 active; AID 588335, 2011; in the data active = inhibition above about 30%;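 also: 0% = DMSO wells and 100% = wells lacking the enzyme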
Mtb FBA inh conf = M. tuberculosis aldolase blockers, biochemical, fluorescence, strain H37Rv, confirmation | shares compounds with FBA Mtb inh | 78% of 5,600 active | purified M. tuberculosis FBA, fluorescence read-out | inhibition, % at 1 µM;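 also: 0% = vehicle wells and 100% = reference inhibitor wells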
GDH-TPI counter-2 = GDH-TPI coupling enzyme inhibitors, artefact control for M. tuberculosis FBA inhibitor project, biochemical, fluorescence, high throughput; GDH-TPI coupled enzyme counterscreen; inhibition, % at 1 µM; AID 652141, 2013; shares compounds with FBA Mtb inh; 81% of 5,600 active; in the data active = inhibition above about 10%
GDH-TPI dose = GDH-TPI coupling enzyme inhibitors, dose response, artefact control for M. tuberculosis FBA inhibitor project, biochemical, fluorescence, IC50; shares compounds with FBA Mtb inh; GDH-TPI coupled enzyme assay, artifact counterscreen; IC50, µM; 79% of 170 active; AID 652145, 2013; call rule not given here
Starred values were filed as active, the others as inactive. Rule as the data show it, unless noted: active = inhibition above about 27%; inactive = the rest.

Screening N#Cc1cnn2c(-c3ccccc3)ccnc12 returned FBA Mtb inh 66.0*, 3CLpro inhibitor 5.0, PrPC surface inh -6.5, GDH-TPI counter-1 5.8, Mtb FBA inh conf active and GDH-TPI counter-2 active.
For Cc1ccc(C(=O)N2CCCN(c3nc4cc5c(cc4cc3C#N)OCO5)CC2)cc1 the results were FBA Mtb inh 45.5*, Vc quorum ag inactive, 3CLpro inhibitor -3.5, PrPC surface inh -9.9, GDH-TPI counter-1 10.4, Mtb FBA inh conf 144.6* and GDH-TPI counter-2 87.8*.
For CC(=O)c1ccccc1OCc1ccc(S(=O)(=O)Cc2ccccc2)cc1 the results were FBA Mtb inh 1.1, Vc quorum ag -0.4, 3CLpro inhibitor 1.6, PrPC surface inh 6.0 and GDH-TPI counter-1 2.6.
`CC(Oc1cc2oc(=O)c3c(c2cc1Cl)CCC3)C(=O)N1C[C@H]2C[C@@H](C1)c1cccc(=O)n1C2` (stereo partly specified) gave FBA Mtb inh 37.2*, Vc quorum ag -0.6, 3CLpro inhibitor -0.1, PrPC surface inh -6.5, GDH-TPI counter-1 18.6, Mtb FBA inh conf 124.3* and GDH-TPI counter-2 111.3*.
CC1C(c2ccccc2)=Nn2c(=O)n(-c3ccccc3)c(=O)n21 (stereo unspecified) was read as FBA Mtb inh 103.4*, Vc quorum ag 5.9, PrPC surface inh -5.1, GDH-TPI counter-1 0.9, Mtb FBA inh conf active and GDH-TPI counter-2 active.
Screening COc1cc(/C=C2\SC(=Nc3ccccc3OC)NC2=O)ccc1O returned FBA Mtb inh -2.3, Vc quorum ag -0.8, 3CLpro inhibitor 1.6, PrPC surface inh -2.1 and GDH-TPI counter-1 24.8.
For CSc1ccc(C2NC(=O)c3ccccc3N2)cc1 (stereo unspecified) the results were FBA Mtb inh 48.2*, Vc quorum ag -0.5, PrPC surface inh 1.7, GDH-TPI counter-1 3.8, Mtb FBA inh conf 23.4 and GDH-TPI counter-2 16.0*.
`CCN(CC)C(=O)[C@H]1C[C@H](CC(=O)NCCN2CCOCC2)C(=O)N2CCc3c([nH]c4cc(-c5ccco5)ccc34)[C@]12C` gave FBA Mtb inh 50.1*, Vc quorum ag inactive, PrPC surface inh -5.2, GDH-TPI counter-1 6.4, Mtb FBA inh conf 64.9* and GDH-TPI counter-2 38.8*.
Screening O=C(NC1CCCCN(Cc2cccc(Cl)c2)C1=O)c1ccc(F)c(F)c1 (stereo unspecified) returned PrPC surface inh -0.8.
For O=C(C1=NOC(CNc2ncc(C(F)(F)F)cc2Cl)C1)N1CCOCC1 (stereo unspecified) the results were FBA Mtb inh 2.1, Vc quorum ag -0.3, 3CLpro inhibitor -1.3, PrPC surface inh -7.4 and GDH-TPI counter-1 10.1.
Screening COc1ccccc1CNc1nc(-c2ccccc2CO)c2sccc2n1 returned FBA Mtb inh 50.6*, Vc quorum ag -0.4, PrPC surface inh 0.3, GDH-TPI counter-1 5.8, Mtb FBA inh conf 130.4* and GDH-TPI counter-2 90.4*.
Screening CCn1c2ccccc2c2cc(C=NNC(=O)c3cc(-c4ccc(OC)cc4)n[nH]3)ccc21 returned PrPC surface inh 8.1.
O=C(Cc1cccc(NC(=O)C2CCCN(C(=O)C3CCC3)C2)c1)Nc1cccc(C(=O)N2CCCC2)c1 (stereo unspecified) was read as FBA Mtb inh -2.1, Vc quorum ag -3.6, PrPC surface inh 9.0 and GDH-TPI counter-1 -0.9.
For Nc1ccc2ccccc2c1 the results were FBA Mtb inh 28.4*, Vc quorum ag inactive, PrPC surface inh 7.2, GDH-TPI counter-1 3.5, Mtb FBA inh conf 40.1* and GDH-TPI counter-2 34.4*.
`COc1ccc(C(=O)COC(=O)c2cc3ccccc3oc2=O)c(OC)c1` gave FBA Mtb inh 6.2, Vc quorum ag inactive, PrPC surface inh -1.9 and GDH-TPI counter-1 6.3.
For Nc1cc(Cl)ccc1C(=O)OCC(=O)N1CCCCCC1 the results were FBA Mtb inh 60.4*, Vc quorum ag 3.2, PrPC surface inh -0.3, GDH-TPI counter-1 8.2, Mtb FBA inh conf -7.4 and GDH-TPI counter-2 -7.8.
COC(=O)C1=CN(Cc2cccs2)C=C(C(=O)OC)C1c1cccc(Cl)c1 was read as FBA Mtb inh 71.1*, Vc quorum ag 4.3, 3CLpro inhibitor 3.0, PrPC surface inh 6.3, GDH-TPI counter-1 6.8, Mtb FBA inh conf 64.9* and GDH-TPI counter-2 53.4*.
`O=C(c1cc(-c2cccc(Br)c2)nc2ccccc12)N1CCCC1` gave FBA Mtb inh 4.7, Vc quorum ag -0.6, 3CLpro inhibitor -0.2, PrPC surface inh 5.8 and GDH-TPI counter-1 5.6.
For CCCCn1c(=O)nc2n(-c3ccccc3)c3ccccc3cc-2c1=O the results were FBA Mtb inh 45.6*, Vc quorum ag -3.3, 3CLpro inhibitor -6.6, PrPC surface inh 5.9, GDH-TPI counter-1 10.4, Mtb FBA inh conf 122.5* and GDH-TPI counter-2 98.0*.
For COC(=O)c1sccc1NC(=O)Cc1ccc(OC)cc1 the results were FBA Mtb inh -0.8, Vc quorum ag -2.6, 3CLpro inhibitor -4.1, PrPC surface inh 7.8 and GDH-TPI counter-1 9.2.
CC(C)NC(=O)C1(C)CN(S(C)(=O)=O)CC(=O)N1Cc1ccco1 (stereo unspecified) was read as PrPC surface inh 0.7.
O=C(NC1CCCCC1)c1nc(-c2c(F)cccc2F)oc1-c1ccccc1 was read as PrPC surface inh -5.0.
COc1ccc(-c2nc(CN3CCN(c4cc(C)nc(C)c4)CC3)c(C)o2)c2ccccc12 was read as FBA Mtb inh 67.1*, Vc quorum ag -0.3, 3CLpro inhibitor 0.1, PrPC surface inh -10.7, GDH-TPI counter-1 1.9, Mtb FBA inh conf 44.8* and GDH-TPI counter-2 43.1*.

Screening data as filed in PubChem.
